A short description of experiment [1]: qHTS assay for small molecule agonists of retinoid X receptor alpha signaling (AID 588544; calls by dose curve;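 for activation: 0% = DMSO basal wells and 100% = reference agonist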). To be noted: HEK293T RXRa-UAS-bla, beta-lactamase reporter, 18 h; 530 nm emission.
Experiment [2] concerns the target Retinoic acid receptor RXR-alpha (Homo sapiens) (UniProt P19793). The experiment is described as above. To be noted: HEK293T RXRa-UAS-bla, beta-lactamase reporter, 18 h; series mostly up to 76.7 µM.
Experiment [3] concerns the target Thyroid hormone receptor beta (Homo sapiens) (UniProt P10828). Nature of the experiment: qHTS assay for small molecule agonists of thyroid hormone receptor beta signaling (AID 588545; calls by dose curve;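 note: 0% = DMSO only and 100% = 10 nM T3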). To be noted: TR-UAS-bla GripTite HEK 293, beta-lactamase ratio, agonist mode, 18 h, percent of T3 response, DMSO as zero; series mostly up to 76.7 µM. The method, boiled down: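 Efficacy and EC50 values derive from Hill fits of qHTS titration data, normalized to 10 nM T3 and DMSO-only wells. HEK 293 reporter cells were stimulated for 18 hrs at 37 C, with beta-lactamase activity measured by CCF4 fluorescence.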
(In general: qHTS replaces the single test concentration by a dilution series.)

Experiment [4] in a line: qHTS assay for small molecule antagonists of retinoid X receptor alpha signaling (AID 588546; active = well fitted inhibition curve with a large enough effect in the signal ratio, with a control signal flat, not every such curve was filed as active; the % refers to the signal ratio;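 note: cells stimulated with 9-cis-retinoic acid as agonist; % is set by controls: 0 for no effect and ±100 for the full control effect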). To be noted: HEK293T RXRa-UAS-bla, beta-lactamase ratio, antagonist mode; measured here: W530 green channel, cytotoxicity proxy. The procedure, abridged:
(§1)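 Beta-lactamase reporter inhibition, read as CCF4 fluorescence ratio (ex 405, em 460/530 nm) after 2 h at RT. HEK293T UAS-bla cells, 2500/well, were stimulated with 9-cis-RA at 500 or 100 nM final alongside test compound for 18 h at 37 C.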

Experiment [5] deals with Retinoic acid receptor RXR-alpha (Homo sapiens) (UniProt P19793). The experiment is described as above. To be noted: HEK293T RXRa-UAS-bla, beta-lactamase ratio, antagonist mode. The procedure, abridged: as §1
The target of experiment [6] is Thyroid hormone receptor beta (Homo sapiens) (UniProt P10828). Nature of the experiment: qHTS assay for small molecule antagonists of thyroid hormone receptor beta signaling (AID 588547; active = well fitted inhibition curve with a large enough effect in the signal ratio, with a control signal flat, not every such curve was filed as active; the % refers to the signal ratio;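 note: cells stimulated with 0.4 nM T3 agonist during compound exposure; % is set by controls: 0 for no effect and ±100 for the full control effect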). To be noted: TR-UAS-bla HEK293, beta-lactamase ratio, antagonist mode, 18 h. The method, boiled down:
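TR-UAS-bla GripTite HEK293 cells in 2% charcoal/dextran FBS medium were preincubated 4 h at 37 C, given compound (0.59 nM to 92 uM) plus 0.4 nM T3 (final) for 18 h, then CCF4 for 2 h at RT; Hill fit gave IC50.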

Experiment [7] has as its target Voltage-gated inwardly rectifying potassium channel KCNH2 (Homo sapiens) (UniProt Q12809). Nature of the experiment: qHTS Assay for Small Molecule Inhibitors of the Human hERG Channel Activity (AID 588834).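 Note: lower thallium flux fluorescence means stronger hERG block; nearly all actives have a fitted effect of over 50% in size.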 Note: potency is the fitted concentration of half-maximal effect. To be noted: U2OS BacMam hERG, FluxOR thallium flux fluorescence; series mostly up to 46.1 µM. The procedure, abridged:
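hERG block measured as reduced thallium-dye (FluxOR) fluorescence after stimulation buffer addition, read over 2 min. Cells were hERG-BacMam-transduced U2OS exposed to compound ~10 min […]; concentration-response fitted with Hill equation for AC50.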

Experiment [8] in a line: qHTS assay for small molecule agonists of the antioxidant response element (ARE) signaling pathway (AID 651741; active = well fitted activation curve with a large enough effect in the signal ratio; the % refers to the signal ratio; note: potency is the fitted concentration of half-maximal effect; for activation: % of control where 0% means no effect). To be noted: HepG2 ARE-bla reporter, beta-lactamase FRET ratio, 16 h; series mostly up to 96 µM. The procedure, abridged: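 Reporter: beta-lactamase under ARE, stably in HepG2. Exposure: 16 h, 37 C, compounds delivered in DMSO by pin tool after 5 h cell preincubation. Readout: FRET substrate fluorescence after 2 h at RT.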

Experiment [9] in a line: qHTS assay for small molecule activators of the p53 signaling pathway (AID 651743; active = well fitted activation curve with a large enough effect in the signal ratio, not every such curve was filed as active; the % refers to the signal ratio; note: % of control where 0% means no effect). To be noted: HCT-116 p53RE-bla, beta-lactamase FRET ratio, 16 h; activation: stronger effect = higher value. The method, boiled down: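 Agonist-mode quantitative HTS in HCT-116 cells carrying a p53-response-element beta-lactamase reporter; 16 h compound treatment at 37 C, then FRET substrate loading for 2 h at room temperature and fluorescence read.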

Experiment [10] has as its target Vitamin D3 receptor (Homo sapiens) (UniProt P11473). Nature of the experiment: qHTS assay for small molecule antagonists of vitamin D receptor signaling (AID 588541; calls by dose curve; note: potency is the fitted concentration of half-maximal effect). To be noted: HEK293T VDR-UAS-bla, beta-lactamase ratio, antagonist mode; series mostly up to 76.7 µM. The method, boiled down: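 VDR-UAS-bla HEK293T cells (2000/well, 2% charcoal-stripped FBS) were treated with titrated compounds plus 1-alpha,25-dihydroxyvitamin D3 (50 nM or 3 nM final) for 16 h at 37 C. CCF4 beta-lactamase fluorescence was read; Hill fits gave IC50.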

The target is the same in experiment [11]. The experiment is described as follows: qHTS assay for small molecule agonists of vitamin D receptor signaling (AID 588543; calls by dose curve;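 note: 0% = DMSO basal and 100% = reference agonist control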). To be noted: HEK293T VDR-UAS-bla, beta-lactamase ratio, 16 h; series mostly up to 76.8 µM. The method, boiled down:
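Agonist-mode beta-lactamase reporter: HEK293T VDR-UAS-bla cells in charcoal-stripped 2% FBS, compound series 16 h 37 C, CCF4 2 h RT. EC50 from Hill fit, scaled against DMSO and 50 nM calcitriol control.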

The target of experiment [12] is Glucagon-like peptide 1 receptor (Homo sapiens) (UniProt P43220). The experiment is described as follows: qHTS of GLP-1 Receptor Agonists: LOPAC Validation (AID 624148).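 Note: 0% is about no effect; higher luminescence signal means agonism.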 To be noted: GLP-1R agonist cell assay; series mostly up to 46.1 µM. The procedure, abridged:
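HEK293 cells stably co-expressing a cAMP-responsive luciferase reporter and a hypersensitive GLP-1R were plated 12 h at 37 °C and exposed to compounds for 4-6 hr at 37 °C, 5% CO2. Luminescence was read 12 min after adding detection reagent.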

A short description of experiment [13]: HTS Assay for Allosteric Antagonists of the Human D2 Dopamine Receptor: Hit Validation in HTRF (AID 624455).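 Note: stable D1 dopamine receptor cell line scored for blocking the D1 response; % is set by controls: 0 for no effect and ±100 for the full control effect.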 To be noted: Cells stably expressing D1 dopamine receptor, inhibition mode; series mostly up to 46.1 µM. The procedure, abridged:
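Inhibition of the D1-mediated response is measured by HTRF in cells that stably express the D1 dopamine receptor. Compounds reaching this step are hits from calcium-flux antagonism testing at EC80 dopamine in inducible Hek293 Trex D2 cells.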
On the technique in general: TR-FRET usually uses a lanthanide donor and a delayed reading to cut background.

Experiment [14] addresses Luciferin 4-monooxygenase (Photinus pyralis) (UniProt P08659). Nature of the experiment: Biochemical firefly luciferase enzyme assay for NPC (AID 624030).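 Note: purified P. pyralis luciferase at 10 nM with luciferin and ATP substrate; 0% = DMSO and -100% = full luciferase inhibition by PTC124 control; nearly all actives have a fitted effect of over 70% in size.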 To be noted: purified P. pyralis luciferase, luminescence, 5 min; series mostly up to 58.6 µM. The procedure, abridged: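 Counter-screen for direct inhibition of the luciferase enzyme by approved-drug library compounds, run at 10 nM enzyme in 50 mM Tris acetate (final). Luminescence was read within 5 min of enzyme-buffer addition and normalized to PTC124 versus DMSO (0%).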

Experiment [15] is described as follows: S16 Schwann cell viability assay (CellTiter-Glo assay) (AID 624031).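 Note: native untransfected S16 rat Schwann cells; cellular ATP luminescence as a viability measure; plate controls were DMSO-treated cells for no effect and cell-free wells for full effect; nearly all actives have a fitted effect of over 70% in size.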 To be noted: S16 rat Schwann cells viability, 24 h; series mostly up to 57.5 µM. The procedure, abridged:
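Following overnight culture in 10% FBS DMEM, parental S16 rat Schwann cells are dosed for 24 h at 37 °C. Viability is read as CellTiter-Glo luminescence and expressed as % activity relative to DMSO (0%) and no-cell wells.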
A general note: In ATP-based viability assays light output follows the ATP content of the culture.

The nature of experiment [16]: S16 Schwann cell PMP22 intronic element firefly luciferase assay (AID 624032).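 Note: plate controls were DMSO for no effect and PTC124 positive control mean for full effect; nearly all actives have a fitted effect of over 30% in size.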 To be noted: S16 rat Schwann cells, PMP22 element FLuc, 24 h; series mostly up to 57.5 µM. The procedure, abridged: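 Rat S16 Schwann cells stably carrying a PMP22 intronic element-driven Fluc reporter were seeded overnight, then exposed to compounds for 24 h at 37 °C. Luminescence was normalized to PTC124 (positive control) and DMSO (0% activity).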

Experiment [17] in a line: S16 Schwann cell PMP22 intronic element beta-lactamase assay (AID 624044; calls by dose curve;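 note: 0% = DMSO and -100% = potassium clavulanate positive control; nearly all actives have a fitted effect of over 15% in size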). To be noted: S16 rat Schwann cells, PMP22 element beta-lactamase FRET, 24 h; series mostly up to 38.3 µM. The method, boiled down:
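Beta-lactamase reporter under a PMP22 intronic regulatory element in stable S16 rat Schwann cells; 24 h compound exposure. 460 nm blue signal normalized between DMSO (0%) and potassium clavulanate, with 535 nm FRET tracking viability; curves classed by r2 and response.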

Where “and” joins values, the source holds several entries; their conditions need not be identical. Identical values can stand only once. Records with an inconclusive call do not appear. More than one record can exist for a structure, and the calls need not agree. Calls of active or inactive are those of the source. Unless noted, calls come from the whole dose curve; as a rule, active = well fitted curve in the direction sought with a large enough effect; inconclusive = small, poorly fitted or top-dose-only effect, or another doubt; inactive = no such curve, though single readings can be large; an effect the other way counts as inactive or inconclusive.

Voltage-gated inwardly rectifying potassium channel KCNH2 (Homo sapiens), sequence (Q12809 whole entry, looked up): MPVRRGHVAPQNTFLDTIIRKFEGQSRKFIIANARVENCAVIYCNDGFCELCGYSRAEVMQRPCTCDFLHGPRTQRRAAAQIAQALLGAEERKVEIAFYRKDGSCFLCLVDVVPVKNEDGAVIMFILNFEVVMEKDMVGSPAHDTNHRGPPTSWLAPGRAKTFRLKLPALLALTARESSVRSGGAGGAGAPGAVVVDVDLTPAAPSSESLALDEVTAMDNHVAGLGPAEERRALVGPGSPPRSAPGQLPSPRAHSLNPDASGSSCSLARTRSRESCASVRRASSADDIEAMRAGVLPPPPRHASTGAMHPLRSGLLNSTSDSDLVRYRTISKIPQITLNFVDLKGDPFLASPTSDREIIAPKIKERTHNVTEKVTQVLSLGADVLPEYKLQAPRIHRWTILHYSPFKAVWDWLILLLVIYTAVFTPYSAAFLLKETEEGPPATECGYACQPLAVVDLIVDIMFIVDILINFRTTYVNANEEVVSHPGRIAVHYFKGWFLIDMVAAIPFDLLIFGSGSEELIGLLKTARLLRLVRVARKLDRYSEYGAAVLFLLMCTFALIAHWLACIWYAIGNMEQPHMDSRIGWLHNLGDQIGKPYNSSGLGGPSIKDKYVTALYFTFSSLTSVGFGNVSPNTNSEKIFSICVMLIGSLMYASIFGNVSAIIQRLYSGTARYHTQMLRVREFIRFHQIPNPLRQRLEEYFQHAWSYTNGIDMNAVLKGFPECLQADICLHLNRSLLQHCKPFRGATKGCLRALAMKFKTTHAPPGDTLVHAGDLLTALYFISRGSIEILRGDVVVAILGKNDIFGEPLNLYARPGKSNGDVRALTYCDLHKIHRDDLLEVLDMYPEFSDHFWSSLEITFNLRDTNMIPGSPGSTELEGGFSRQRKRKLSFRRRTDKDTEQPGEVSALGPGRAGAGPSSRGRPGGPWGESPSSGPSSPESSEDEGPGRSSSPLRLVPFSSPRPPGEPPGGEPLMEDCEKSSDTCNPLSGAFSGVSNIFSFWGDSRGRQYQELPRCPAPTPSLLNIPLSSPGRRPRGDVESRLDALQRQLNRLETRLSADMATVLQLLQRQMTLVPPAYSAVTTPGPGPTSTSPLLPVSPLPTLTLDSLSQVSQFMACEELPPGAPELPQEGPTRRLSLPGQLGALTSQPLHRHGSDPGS
Luciferin 4-monooxygenase (Photinus pyralis), sequence (P08659 whole entry, looked up): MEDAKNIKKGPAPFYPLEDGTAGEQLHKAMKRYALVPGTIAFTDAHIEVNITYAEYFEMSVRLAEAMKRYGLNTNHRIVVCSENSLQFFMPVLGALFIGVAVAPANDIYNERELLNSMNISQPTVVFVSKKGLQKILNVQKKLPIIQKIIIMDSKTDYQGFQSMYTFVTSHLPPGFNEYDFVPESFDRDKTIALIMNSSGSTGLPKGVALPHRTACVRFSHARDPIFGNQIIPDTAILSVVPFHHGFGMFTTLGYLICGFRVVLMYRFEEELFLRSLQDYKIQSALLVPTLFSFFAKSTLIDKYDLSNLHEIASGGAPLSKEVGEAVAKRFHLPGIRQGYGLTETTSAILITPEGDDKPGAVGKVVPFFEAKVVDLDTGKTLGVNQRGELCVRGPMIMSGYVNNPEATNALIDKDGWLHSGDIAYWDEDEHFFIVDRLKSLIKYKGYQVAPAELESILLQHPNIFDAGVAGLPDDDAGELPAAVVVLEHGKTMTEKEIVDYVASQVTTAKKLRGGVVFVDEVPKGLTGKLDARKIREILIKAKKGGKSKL
Retinoic acid receptor RXR-alpha (Homo sapiens), sequence (P19793 whole entry, looked up): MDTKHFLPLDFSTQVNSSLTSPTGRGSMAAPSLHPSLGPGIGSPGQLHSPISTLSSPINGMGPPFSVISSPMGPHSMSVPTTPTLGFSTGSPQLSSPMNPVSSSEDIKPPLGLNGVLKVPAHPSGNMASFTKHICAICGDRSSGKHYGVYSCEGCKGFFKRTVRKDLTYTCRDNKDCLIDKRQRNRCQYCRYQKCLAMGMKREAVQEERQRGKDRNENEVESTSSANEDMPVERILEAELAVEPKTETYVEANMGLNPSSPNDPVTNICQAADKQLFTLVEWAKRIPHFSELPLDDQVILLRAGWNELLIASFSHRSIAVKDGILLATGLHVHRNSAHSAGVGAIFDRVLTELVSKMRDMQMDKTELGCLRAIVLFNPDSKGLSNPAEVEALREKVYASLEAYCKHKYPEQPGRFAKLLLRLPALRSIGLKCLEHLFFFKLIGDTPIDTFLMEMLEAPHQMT
Thyroid hormone receptor beta (Homo sapiens), sequence (P10828 whole entry, looked up): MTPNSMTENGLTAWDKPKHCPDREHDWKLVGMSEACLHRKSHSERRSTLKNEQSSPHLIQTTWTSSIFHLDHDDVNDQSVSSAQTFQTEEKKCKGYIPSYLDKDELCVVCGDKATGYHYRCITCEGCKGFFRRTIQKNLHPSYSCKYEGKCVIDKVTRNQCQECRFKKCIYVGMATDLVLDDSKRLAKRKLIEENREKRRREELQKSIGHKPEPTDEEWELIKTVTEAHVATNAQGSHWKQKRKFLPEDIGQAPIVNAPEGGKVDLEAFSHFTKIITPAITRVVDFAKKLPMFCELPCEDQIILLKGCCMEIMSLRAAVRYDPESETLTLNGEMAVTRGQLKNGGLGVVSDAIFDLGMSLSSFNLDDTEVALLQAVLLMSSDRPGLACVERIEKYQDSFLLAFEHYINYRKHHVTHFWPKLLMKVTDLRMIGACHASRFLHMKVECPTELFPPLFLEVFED
Vitamin D3 receptor (Homo sapiens), sequence (P11473 whole entry, looked up): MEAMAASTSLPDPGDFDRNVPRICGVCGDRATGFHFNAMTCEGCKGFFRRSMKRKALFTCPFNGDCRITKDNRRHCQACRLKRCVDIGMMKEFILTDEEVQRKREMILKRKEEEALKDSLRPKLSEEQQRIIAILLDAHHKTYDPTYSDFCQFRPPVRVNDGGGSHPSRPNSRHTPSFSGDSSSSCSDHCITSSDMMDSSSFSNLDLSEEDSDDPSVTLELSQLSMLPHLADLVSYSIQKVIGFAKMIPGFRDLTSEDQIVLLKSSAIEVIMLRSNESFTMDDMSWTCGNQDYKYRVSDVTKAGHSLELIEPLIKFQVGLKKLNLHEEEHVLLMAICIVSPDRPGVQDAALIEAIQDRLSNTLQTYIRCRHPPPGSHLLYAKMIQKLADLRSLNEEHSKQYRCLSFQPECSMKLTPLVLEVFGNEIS
Glucagon-like peptide 1 receptor (Homo sapiens), sequence (P43220 whole entry, looked up): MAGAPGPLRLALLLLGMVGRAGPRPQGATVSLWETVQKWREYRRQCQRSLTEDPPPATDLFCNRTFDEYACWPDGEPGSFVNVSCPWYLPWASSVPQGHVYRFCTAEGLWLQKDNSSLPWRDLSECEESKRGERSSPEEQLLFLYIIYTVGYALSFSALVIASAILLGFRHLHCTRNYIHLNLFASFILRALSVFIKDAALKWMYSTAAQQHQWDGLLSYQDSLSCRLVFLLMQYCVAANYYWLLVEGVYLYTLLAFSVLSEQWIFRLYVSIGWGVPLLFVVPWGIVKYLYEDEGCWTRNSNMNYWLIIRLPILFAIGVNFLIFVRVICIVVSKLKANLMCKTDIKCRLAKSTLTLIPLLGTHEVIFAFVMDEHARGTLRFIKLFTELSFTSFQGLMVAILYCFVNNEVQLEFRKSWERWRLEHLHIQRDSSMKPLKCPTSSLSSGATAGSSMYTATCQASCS

Turning to `COc1ccc2c(c1OC)C(=O)OC2C1c2cc3c(cc2CCN1C)OCO3` (stereo not given), the max response in [1] is 0.13%; in experiment [4], -2.26%; in [5], 20.7% (inactive). The Potency entry in experiment [2] and in experiment [8] was “inactive” throughout. The result in [3] was inactive. For the same compound, the activity change % (negative = inhibition) in experiment [6] was -14.3% (inactive). Besides, the Potency in [7] is 15.8 µM (active) and inactive. Further, the activation in experiment [9] is -5.72% (inactive).

In the case of `O=C(O)c1cc[c]([Hg][Cl])cc1`, the Potency was 39.8 µM (active) in [10] and 30.6 µM (active) in experiment [8]. Moreover, the outcome in [11], in [3] and in experiment [12] was inactive. Besides, the activity change % (negative = inhibition) in [6] was -18.8% (inactive). Also, the Potency result in experiment [7] and in experiment [13] was “inactive” in each case. Further, in [9], the activation was 10.2% (inactive).

On to `ClC=C(Cl)Cl`, for which the max response was -19% in [1]; -0.484% and -8.25% in experiment [4]; 5.36% (inactive) and -18.5% (inactive) in experiment [5]. Moreover, the Potency entry in experiment [2], in experiment [7], in [14], in [15], in experiment [16] and in [8] was “inactive” in each case. For the same compound, the result in experiment [3] was inactive. For the same compound, the activity change % (negative = inhibition) in [6] was -2.56% (inactive). For the same compound, in experiment [9], the activation was -0.563% (inactive) and 7.22% (inactive).

For `O=c1[nH]c(=O)n(Cl)c(=O)n1Cl`, the activity change % (negative = inhibition) in [6] was 1.99% (inactive). Besides, in [8], the Potency entry is “inactive”.

As to `O=C1C[C@@H]2OCC=C3CN4CC[C@]56c7ccccc7N1[C@H]5[C@H]2[C@H]3C[C@H]46`, the activity change % (negative = inhibition) in experiment [6] was 0.757% (inactive). In addition, the Potency result in experiment [8] was “inactive”.

On to `C[C@H]1CCC[C@H](O)CCCCCc2cc(O)cc(O)c2C(=O)O1`, for which the Potency result in experiment [17] is “inactive”.

Take `CC(C)(C)c1cc(O)ccc1O`: in experiment [17], the Potency entry is “inactive”.

As for `Cc1cccc(C(C)c2cnc[nH]2)c1C` (stereo not given), the Potency result in experiment [7] was “inactive”.

Consider `CC(=O)OO`, for which the Potency result in [7], in experiment [14], in experiment [15] and in [16] was “inactive” in each case.

With `CCCC(C)(COC(N)=O)COC(=O)NC1CC1` (stereo not given), the Potency result in experiment [7], in experiment [14], in experiment [15] and in experiment [16] was “inactive” throughout.

These data come from PubChem BioAssay (NCATS).
